Hit rate of the full screen: of about 38,000 compounds, about 1,200 (3.2%) showed an effect of 50% or more. The median lay at about -58%. This excerpt belongs to a sample that is enriched for strong results.
These compounds were tested on Plasmodium falciparum (assay: Calibr Malaria Delayed Death Assay SOP). Settings: concentration 4.99e-06 (unit not given; other assays of the set use mol/L).
Format: functional, organism-based
Design: scale not given: in the data most compounds retested in dose-response had high values
For `COc1ccccc1N1CCC(CNS(=O)(=O)c2c(C)nn(C)c2C)C1` (centres undefined), the “Percent Effect” value was -22.9%.
In the case of `O=C1CCCN1Cc1nnc2n1CCCN(C(=O)c1ccco1)C2`, the “Percent Effect” value is reported as -1.82%.
For `c1cnc(N2CCCC(c3n[nH]c4ncccc34)C2)nc1` (centres undefined), the “Percent Effect” value was -55.39%.
In the case of `O=C(c1cccnc1)N1CCC2(CC1)CN(c1ccccn1)CCO2`, the “Percent Effect” value is reported as -57.82%.
In the case of `FC1(F)CCN(c2ccccc2)CC12CCN(c1ncccn1)C2` (centres undefined), the “Percent Effect” value is reported as -152.8%.
With `CN1CCCN(C(=O)NCCNc2cnccn2)CC1` the “Percent Effect” value was -4.347%.
In the case of `Cc1ccsc1CN(C)Cc1ncccc1C(=O)O`, the “Percent Effect” value is reported as -86.93%.
In the case of `COCCn1ccnc1CN1CCc2[nH]cnc2C1c1cccc(O)c1` (centres undefined), the “Percent Effect” value is reported as -80.26%.
In the case of `CCc1nn(C)c(Cl)c1CN1CCCC(c2cc(O)nc(C)n2)C1` (centres undefined), the “Percent Effect” value is reported as 11.23%.
In the case of `CCn1cc(-c2cc(C(F)F)n3nc(CC(=O)O)nc3n2)cn1`, the “Percent Effect” value is reported as -21.51%.
With `Cc1ccc(-c2cccc(N3CCC(NC4CCOCC4)CC3)c2)cc1` the “Percent Effect” value was -119.9%.
For `Fc1ccc(CN2CCOCC3(CCN(Cc4nccs4)C3)C2)cc1.O=C(O)C(F)(F)F.O=C(O)C(F)(F)F` (centres undefined), the “Percent Effect” value was -2.709%.
`O=C(CN1CCCS1(=O)=O)Nc1ccc(OC2CCCC2)cc1` was tested, and the “Percent Effect” value was -131%.
`CCc1nnc(SCc2nonc2C)n1C` was tested, and the “Percent Effect” value was -83.75%.
For `CC(=O)Nc1ccc2nc(CN(C)Cc3noc(C)n3)ccc2c1`, the “Percent Effect” value was -81.21%.
`O=C(c1ccccc1)N1CC[C@H]2C[C@H](c3nccs3)O[C@@H]2C1` was tested, and the “Percent Effect” value was -4.41%.
With `Cn1nc2c(c1NC(=O)c1ccc(C3CCCN3C3CCC3)s1)CCC2` (centres undefined) the “Percent Effect” value was 4.44%.
For `Cc1nc2ccccc2nc1CN1CCOC(Cn2cccn2)C1` (centres undefined), the “Percent Effect” value was -57.9%.
With `COCCNc1nc(C2CCCC2)nc2c1CCNCC2` the “Percent Effect” value was 52.24%.
`CN(C)C(CNS(=O)(=O)c1cc(F)ccc1F)c1cccn1C` (centres undefined) was tested, and the “Percent Effect” value was 52.76%.
For `CCCN1CCC(c2nc3ccc(-c4cccc(F)c4)cn3n2)CC1.O=C(O)C(F)(F)F`, the “Percent Effect” value was 31.95%.
With `O=C1NC(C(=O)NCc2cccnc2Oc2ccc(F)c(F)c2)CO1` (centres undefined) the “Percent Effect” value was -127.9%.
In the case of `Cc1cc(NC(=O)C2CN(Cc3ccccc3)CCO2)ccn1` (centres undefined), the “Percent Effect” value is reported as -48%.
For `CCn1ncnc1CN1CCC(CNC(=O)c2cccc(C)c2)C1` (centres undefined), the “Percent Effect” value was -152.4%.
For `CC(NCC1CCN(CCO)CC1)c1ccc(F)c(Cl)c1` (centres undefined), the “Percent Effect” value was 83.31%.
In the case of `CCC[C@H]1CN(Cc2cscn2)C[C@@H]1NC(=O)C1(COC)CCC1`, the “Percent Effect” value is reported as -24.11%.
For `Cc1[nH]c(=O)[nH]c(=O)c1CN1CCCC(CCc2ccccc2F)C1` (centres undefined), the “Percent Effect” value was -31.73%.
For `CCc1cnc(N)nc1NCCCn1cc(Cl)cn1`, the “Percent Effect” value was 84.03%.
For `COCCCN(CCOC)C(=O)Nc1ccc(Br)cc1`, the “Percent Effect” value was -39.78%.
With `O=C(NCC1CCN(CCc2ccccc2)C1)c1cc(Cl)c[nH]1` (centres undefined) the “Percent Effect” value was 64.57%.
For `CCNc1ncc2c(n1)CN(c1ccc(C)c(C)c1)C2=O`, the “Percent Effect” value was -153.3%.
`O=C(Cc1ccccc1)N1CCC2(CC1)COCCN2CC1CC1.O=C(O)C(F)(F)F` was tested, and the “Percent Effect” value was -81.37%.
In the case of `O=C(NCCC(=O)N1CCCC1)c1cccnc1`, the “Percent Effect” value is reported as -130.5%.
In the case of `Cc1noc(C)c1CCCNc1cnccn1`, the “Percent Effect” value is reported as -49.46%.
With `CCC1CCCCN1Cc1ncc(C(C)(C)C)o1` (centres undefined) the “Percent Effect” value was 70.27%.
In the case of `CC(O)CN1CCc2[nH]nc(C(c3ccccc3)c3ccccc3)c2C1` (centres undefined), the “Percent Effect” value is reported as 40.85%.
In the case of `Cc1ccsc1C(Cc1ccccc1)NC(=O)CNC(=O)C1CC1` (centres undefined), the “Percent Effect” value is reported as 68.17%.
In the case of `CC1CN(CC(=O)NC2CCCC2)CCN1c1ccc2nncn2n1` (centres undefined), the “Percent Effect” value is reported as -5%.
With `COCC1CC2(CCN(C(=O)c3ccco3)CC2)CN1C(C)C.O=C(O)C(F)(F)F` (centres undefined) the “Percent Effect” value was 24.38%.
`Cc1nc(O)cc(CN2CC=C(c3cnn(C(C)(C)C)c3)CC2)n1` was tested, and the “Percent Effect” value was -65.29%.
`CCN1C[C@H]2[C@@H](C1)N(c1ncc(F)cn1)CC[C@H]2OC.O=C(O)C(F)(F)F.O=C(O)C(F)(F)F` was tested, and the “Percent Effect” value was 33.74%.
`Cn1ccnc1-c1ccc(NCc2cn3c(n2)SCC3)nn1` was tested, and the “Percent Effect” value was -229.6%.
For `COc1cccc(CNc2nc(N3CCOCC3)ns2)c1OC`, the “Percent Effect” value was -58.35%.
For `Cc1ccsc1CN(CCN(C)C)C(=O)c1ccccc1C#N`, the “Percent Effect” value was 59.93%.
With `Cc1c(CN(C)c2cc(C3CCCNC3)ncn2)[nH]c2ccccc12` (centres undefined) the “Percent Effect” value was 11.41%.
`Cl.Cn1ncc2c1CCCC2NCc1cccc(F)c1` (centres undefined) was tested, and the “Percent Effect” value was 10.36%.
`COc1ccc(CCC2CCCCN2)cc1OC` (centres undefined) was tested, and the “Percent Effect” value was -120.3%.
For `O=C(NCc1nnnn1-c1ccccc1)c1ccc(C2CCCO2)s1` (centres undefined), the “Percent Effect” value was -146%.
In the case of `COCc1noc(CNc2nc(C3CCCC3)nc3c2CCNCC3)n1`, the “Percent Effect” value is reported as 26.49%.
With `Clc1ccc(N2CCN(CCCN3CCCCC3)CC2)nc1` the “Percent Effect” value was 68.33%.
`CCc1ccccc1OCCNCCc1c[nH]cn1` was tested, and the “Percent Effect” value was 69.73%.
`COc1ccc(CN2C[C@H]3CCC[C@@H](CN(C)C)[C@H]3C2)cn1.O=C(O)C(F)(F)F.O=C(O)C(F)(F)F` was tested, and the “Percent Effect” value was 48.48%.
`O=C(NC[C@H]1OC[C@@H](N(CC2CC2)CC2CC2)[C@@H]1O)Nc1ccccc1` was tested, and the “Percent Effect” value was 64.49%.
In the case of `CCN(CC)c1nc(C)cc(C(=O)Nc2ccc(Br)cc2)n1`, the “Percent Effect” value is reported as -6.909%.
In the case of `O=C(NCCSc1ccccc1F)NCc1cccnc1`, the “Percent Effect” value is reported as -28.43%.
For `O=C(CCc1cscn1)N1CCCC(c2ccn[nH]2)C1` (centres undefined), the “Percent Effect” value was -83.54%.
With `O=C(O)C(F)(F)F.O=C(O)[C@]12CCCN(Cc3ccsc3)C[C@H]1CN(c1ncccn1)C2` the “Percent Effect” value was -238.9%.
`C[C@]1(O)CN(Cc2ccc(C(=O)O)cc2)CC[C@@H]1Oc1cccc(F)c1` was tested, and the “Percent Effect” value was -93.08%.
For `COc1cc(C(=O)NCCCO)cc2occc12`, the “Percent Effect” value was -87.71%.
In the case of `Cc1ccc(C(CNCC2CC2)N2CCOCC2)s1` (centres undefined), the “Percent Effect” value is reported as 23.83%.
For `Cc1ccccc1C(NC(=O)NCC1(CO)CC1)C1CC1` (centres undefined), the “Percent Effect” value was -98.91%.
For `CN(Cc1ccco1)[C@@H]1CN(Cc2nccs2)C[C@@H]2CCCO[C@@H]21.O=C(O)C(F)(F)F.O=C(O)C(F)(F)F`, the “Percent Effect” value was 29.14%.
In the case of `CCCN1CCCN(S(=O)(=O)c2cnc3onc(C)c3c2)CC1`, the “Percent Effect” value is reported as -59.23%.
In the case of `COCC1CC2(CCN(Cc3ccco3)CC2)CN1C(C)C.O=C(O)C(F)(F)F.O=C(O)C(F)(F)F` (centres undefined), the “Percent Effect” value is reported as 63.6%.
For `Cc1ccnc(OCC(=O)N2CCCC2)n1`, the “Percent Effect” value was -75.67%.
For `C[C@]1(O)CN(Cc2cccc(C(=O)O)c2)CC[C@@H]1Oc1cccc(F)c1`, the “Percent Effect” value was -94.06%.
In the case of `COc1c(C)cnc(CN2CCOC(Cn3cc(C)cn3)C2)c1C` (centres undefined), the “Percent Effect” value is reported as -74.84%.
`Cc1cc(F)ccc1CN1CCCC(O)(CN2CCCC2)C1` (centres undefined) was tested, and the “Percent Effect” value was 66.53%.
With `CN(Cc1ccco1)C[C@H]1OC[C@@H]2CCN(Cc3nccs3)C[C@@H]21` the “Percent Effect” value was 9.527%.
`CN(C)C(=O)CN1CCc2ncnc(C3CC3)c2CC1` was tested, and the “Percent Effect” value was -29.69%.
For `Cc1nc(N2CCCC2)ncc1C(=O)Nc1ccc(Br)cc1`, the “Percent Effect” value was -75.85%.
With `COc1cc(OC)c(CNC(=O)NCc2ccc(C#N)cc2)c(OC)c1` the “Percent Effect” value was -15.69%.
`O=C1N(Cc2cccc(F)c2F)CCCC1(O)CN1CCCOCC1` (centres undefined) was tested, and the “Percent Effect” value was 40.89%.
With `COC(=O)N1CCCCC1C(=O)N1CCN(c2cccnc2)CC1` (centres undefined) the “Percent Effect” value was -94.01%.
With `Cc1noc(C)c1CN1CCCC1C(=O)OCc1ccccc1` (centres undefined) the “Percent Effect” value was -68.08%.
`Fc1ccc(CN2CCC3(CC2)CCN(Cc2nccs2)CC3)cc1.O=C(O)C(F)(F)F.O=C(O)C(F)(F)F` was tested, and the “Percent Effect” value was 86.13%.
With `COCCCN1CC2(CCCN(c3ncc(Cl)cc3F)C2)CCC1=O` (centres undefined) the “Percent Effect” value was -81.54%.
`CN(CCC(N)=O)Cc1cc(Br)cs1` was tested, and the “Percent Effect” value was -77.34%.
In the case of `CN(C)C(=O)N1CC2(CCNCC2)c2cc(Cl)ccc21.Cl`, the “Percent Effect” value is reported as 23.36%.
For `CN1CC=C(CCN(C)C(=O)CCc2ccccc2)CC1`, the “Percent Effect” value was 19.5%.
In the case of `O[C@H]1CC[C@@H](Cc2cc(-c3ccc(F)cc3)on2)O[C@@H]1CNCC1CC1`, the “Percent Effect” value is reported as 62.55%.
`Cc1cc(CN2CCN(Cc3ccc(C#N)cc3F)CC2)no1` was tested, and the “Percent Effect” value was -21.87%.
For `Cc1nc2c(c(N(C)C)n1)CCN(C(=O)c1ccc(N)nc1)C2`, the “Percent Effect” value was -40.57%.
`CNCCCNC1CCN(c2ccc(-n3ccnc3)cc2)CC1` was tested, and the “Percent Effect” value was 32.68%.
`CN(C(=O)CCc1ccncc1)C1CCCN(CCc2ccccc2)C1` (centres undefined) was tested, and the “Percent Effect” value was -32.08%.
`CC(CNC1CCN(c2ccccn2)CC1)Oc1ccc(F)cc1` (centres undefined) was tested, and the “Percent Effect” value was 47.69%.
`O=C(O)C(F)(F)F.c1ccc(NC[C@@H]2CCC[C@@H]3CN(Cc4cccnc4)C[C@@H]32)nc1` was tested, and the “Percent Effect” value was 75.01%.
`CN1CCCN(c2nccc(-c3cc(C(=O)O)ccn3)n2)CC1` was tested, and the “Percent Effect” value was -114.4%.
In the case of `CN(C)c1ccc(CNC2(c3ccc(F)cc3)CCOCC2)cc1F`, the “Percent Effect” value is reported as 25.79%.
